# In PubChem BioAssay:
# Tested on: glycogen synthase kinase-3 (GSK3A per assay name; protocol says GSK3B)
# Test: compounds binding glycogen synthase kinase-3 – biochemical, small-molecule microarray, 635 nm fluorescence, GSK3A, primary screen (AID 1103); note: the record names both GSK3A and GSK3B
# Details: fluorescence 635 nm, higher = more signal
row,Compound,composite z-score
1,CCCN1C(=O)[C@]2(Cc3ccccc3)N=C(c3ccc(OCCCO)cc3)O[C@@H]2c2ccccc21,1.32
2,C[C@H]1C2=C3C(CC[C@H]4C(OCc5ccc(F)cc5C(F)(F)F)OC[C@](C)([C@@H]34)N(C(=O)OC(C)(C)C)C2)C2COC(=O)OCC21 (stereo not given in full),0.987
3,O=C1c2ccccc2[C@](Cc2ccccc2I)(C(=O)NCCN2CCOCC2)[C@H](c2ccc(CO)cc2)N1Cc1ccccc1,1.04
4,COC(=O)[C@@]1(Cc2ccc(OC)cc2)[C@H]2c3cc(C(=O)N(C)C)n(Cc4nc5ccccc5[nH]4)c3C[C@H]2CN1C(=O)c1ccccc1,1.23
5,C[C@]1(C(=O)NC2CC2)c2ccccc2C(=O)N(Cc2ccc(OC(F)(F)F)cc2)[C@H]1c1ccc(CO)cc1,-0.0882
6,CN(C)CCCNC(=O)[C@@H]1c2ccccc2C(=O)N(CC23CC4CC(CC(C4)C2)C3)[C@H]1c1ccc(CO)cc1,0.98
7,CC1CC/C=C\[C@H]2OC34C=CCN(C(C)C)C(=O)[C@H]3N(CCCCCO)C(=O)[C@@H]4C2C(=O)O1 (stereo not given in full),-0.609
8,C=CCOC(=O)[C@H]1[C@@H]2C(=O)O[C@@H](c3ccccc3)[C@@H](c3ccccc3)N2[C@@H](c2ccc(OCCOC(=O)[C@H]3C[C@H]4C(=O)N[C@@H](Cc5ccccc5)C(=O)N4[C@H]3c3cccc(OCCO)c3)cc2)[C@]12C(=O)Nc1ccc(I)cc12,1.28
9,CC(C)CN1C(=O)[C@@]2(c3ccc([N+](=O)[O-])cc3)CC(=O)N(CC34CC5CC(CC(C5)C3)C4)[C@@H]2c2ccc(CO)cc21,-0.853
10,C=C(CCCC)/C(=C/C[C@@H](OC(C)=O)c1ccc(CO)o1)c1cc(C(=O)OC)ccc1OC,1.13
